# Experimental data: paper PMC7819943, “Rice protein-binding microarrays: a tool to detect cis-acting elements near promoter regions in rice”
# Whole data set: some 68,000 sequences, median “fluorescence intensity (a.u.)” near 9,100, cut for the highest 2% near 16,000. This excerpt belongs to a sample that is enriched for the highest values.
# Target: OsWRKY34 (Oryza sativa, UniProt Q0JBA9 1-250)
# Assay: protein-binding microarray (RPBM); PBS, 2% BSA, 51.3 ng/ul salmon testes DNA, 50 uM zinc acetate, 200 nM TF, 25 C, 1 h; high values mean tight binding
# Settings: protein: recombinant; tags: N-terminal polyhistidine and DsRed monomer fusion (pET32a); label: CyDye5-dUTP incorporated in the synthesized complementary strand; 3' TTTTT single-stranded linker to array surface; dsDNA, one strand shown
# Procedure, shortened: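 The binding signal is fluorescence intensity per feature, in arbitrary units, read on an Axon 4000B scanner. Polyhistidine- and DsRed-tagged transcription factors (N-terminal fusions) from E. coli BL21-CodonPlus were purified on Ni–NTA and applied at 200 nM for 1 h at 25 °C to a double-stranded, BSA-blocked custom Agilent array in buffer with 50 µM zinc acetate.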
# Sequence of OsWRKY34 (Q0JBA9 entry or part of it): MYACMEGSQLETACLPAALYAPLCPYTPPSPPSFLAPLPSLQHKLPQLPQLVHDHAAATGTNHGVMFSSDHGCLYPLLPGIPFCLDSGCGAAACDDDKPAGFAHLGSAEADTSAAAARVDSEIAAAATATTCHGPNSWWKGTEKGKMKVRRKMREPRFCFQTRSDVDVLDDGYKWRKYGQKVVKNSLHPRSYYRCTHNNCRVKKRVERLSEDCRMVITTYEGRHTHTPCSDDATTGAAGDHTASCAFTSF
row,Sequence,binding signal
1,CTCTCCTCCTCCGTTCCTGACTCCACCACTCACATTCATTCGGAGTCACCTAGTGCAG,13200 fluorescence intensity (a.u.)
2,CTCTGTTTCTAAATATTTGACACCATTGACTTTTTAGCATCGGAGTCACCTAGTGCAG,10900 fluorescence intensity (a.u.)
3,TTTTTTTTTCTTTTGGGGCGGAAGGAGTAGTATGGAGTTTCGGAGTCACCTAGTGCAG,12300 fluorescence intensity (a.u.)
4,ATGATCATAGCCATTTTTCCTCGCTTTAAATATTTGCTACCGGAGTCACCTAGTGCAG,8490 fluorescence intensity (a.u.)
5,TCTCTCTCTCTCCTTCGGCTCATTCGTCACTGTTCCACCGCGGAGTCACCTAGTGCAG,11300 fluorescence intensity (a.u.)
6,AATTGACTTTTTTATGCTAATTTTCCCTCTAATTACTTGTCGGAGTCACCTAGTGCAG,18400 fluorescence intensity (a.u.)
7,GAGGAGGAGGAGGAGGAGGAGGAGGATGCGGGTGGTGGTGCGGAGTCACCTAGTGCAG,10500 fluorescence intensity (a.u.)
8,CCATCGTTTCTCCCCGACGCCCTCGCCATCCTCCTCGCCACGGAGTCACCTAGTGCAG,10500 fluorescence intensity (a.u.)
9,CGTGAGGAATGGGATTTTTATTTTGCTGGTTACTGTTTGACGGAGTCACCTAGTGCAG,10000 fluorescence intensity (a.u.)
10,ATATATATATATATATATATATATATGCAGCAACAGGGCCCGGAGTCACCTAGTGCAG,17400 fluorescence intensity (a.u.)
11,AGCGTTGACCATACTTAAATCACAGTTTTCTTTTCTTTTTCGGAGTCACCTAGTGCAG,21800 fluorescence intensity (a.u.)
12,AGGCTTCCAATCTTGTGCTAATCTGCTGGTGAAGTATATGCGGAGTCACCTAGTGCAG,8480 fluorescence intensity (a.u.)
13,ATGTCTGTATCTGTTATTGTTTCTATTGTGTCTGATCCAACGGAGTCACCTAGTGCAG,8980 fluorescence intensity (a.u.)
14,CTTTCCTGCACCTCCACTTTATTTAGTTCATTAATTGAATCGGAGTCACCTAGTGCAG,8660 fluorescence intensity (a.u.)
15,TTTTTTTCTGGGGTTGCTTAGAATGGTACTAACTATGATTCGGAGTCACCTAGTGCAG,8900 fluorescence intensity (a.u.)
16,GGTGGGTGGGCATTTGCAACAAAATAACTTACGGGGTGGACGGAGTCACCTAGTGCAG,17000 fluorescence intensity (a.u.)
17,GGGCTGACGGGTGGGGTCCATGTTGTTTTCCTCTTAGGCACGGAGTCACCTAGTGCAG,23000 fluorescence intensity (a.u.)
18,ATTGGGGCGGCGGTGGCGGGCTAGGGTTTCGTAGATTCGACGGAGTCACCTAGTGCAG,9960 fluorescence intensity (a.u.)
19,AGATTACGCCGTTAACTTTTTCTCACATGTTTGACCATTCCGGAGTCACCTAGTGCAG,11000 fluorescence intensity (a.u.)
20,ATCCGATTTTTTTTCGCAATCTCCGAAATTTCACTTCTATCGGAGTCACCTAGTGCAG,11200 fluorescence intensity (a.u.)
21,ATTCTCTCTTCTGTGTTTCCTTTTTGAGATACTTCATTTTCGGAGTCACCTAGTGCAG,9340 fluorescence intensity (a.u.)

row,Sequence,binding signal
1,AAGACATGTGAATTTTGGTGGGATGTGGATGGGGAATTGACGGAGTCACCTAGTGCAG,9840 fluorescence intensity (a.u.)
2,TCTGCTTCTTCATCCTCGTGCTCTGCTTCTCTCTTCTTCCCGGAGTCACCTAGTGCAG,8980 fluorescence intensity (a.u.)
3,CCAGACAGCTTCAGTTTGCAACGTACCCAAGTAAGAAACACGGAGTCACCTAGTGCAG,9150 fluorescence intensity (a.u.)
4,TTGTTGGCTCAATATAGTTATCCTCCTTTGACCCAGTTAACGGAGTCACCTAGTGCAG,9120 fluorescence intensity (a.u.)
5,ACAGCTTGCCGCCACCACCACACCACGCCGCTCGCCGCCCCGGAGTCACCTAGTGCAG,8950 fluorescence intensity (a.u.)
6,ATACATGACGCCGTTGATTTTTTAATCAACGTTTGACCATCGGAGTCACCTAGTGCAG,8210 fluorescence intensity (a.u.)
7,GCCTCTGCCCATCGCATCGATCCCCGCCGTCCCTCCACCCCGGAGTCACCTAGTGCAG,11000 fluorescence intensity (a.u.)
8,TTGCTTGTTGATTGATTCGTTTTTGTCAATTTTGAAGTTTCGGAGTCACCTAGTGCAG,8470 fluorescence intensity (a.u.)
9,GCCCGCGCCGTCTACCAGGACGCCGACGTCTACCTCCTCGCGGAGTCACCTAGTGCAG,8470 fluorescence intensity (a.u.)
10,ACAGTACGCTACTATTCATACGCTAAATTTGTCTTTTTTACGGAGTCACCTAGTGCAG,9830 fluorescence intensity (a.u.)
11,AGTGTTTGGTTTGAGGAGGACTAGTGGGGTGGTTTTTTGACGGAGTCACCTAGTGCAG,13900 fluorescence intensity (a.u.)
12,ACCTCAACAAAAGCTTTGTAGTAGCTCTTAATTGTTGGGTCGGAGTCACCTAGTGCAG,8220 fluorescence intensity (a.u.)
13,CCAGTCAATTTCCCCACGTGCCATCTCGCTGCATCCGCCGCGGAGTCACCTAGTGCAG,10500 fluorescence intensity (a.u.)
14,GCCGTATCTTCTGCGTTGACCAGATCCTTCACTGTCACGCCGGAGTCACCTAGTGCAG,19200 fluorescence intensity (a.u.)
15,TTTCTTCGTCCTCTTGGTTTCCCTTTCAATTCATTCATTTCGGAGTCACCTAGTGCAG,8460 fluorescence intensity (a.u.)
16,ACTTTGTTTACACGGTGGTTCTCTCCTTTTCTTCTTCTCACGGAGTCACCTAGTGCAG,8480 fluorescence intensity (a.u.)
17,GTGGGCGTGGGCCCCGCGTCCTGTGGTGGTGGTGGGTGCTCGGAGTCACCTAGTGCAG,9200 fluorescence intensity (a.u.)
18,ACTCCCTCCGTTTCACAATGTAAGTCATTCTAGCATTTCCCGGAGTCACCTAGTGCAG,9500 fluorescence intensity (a.u.)
19,TTCAGTTTTCACTTCATTATTTTGCCGTTTCTCTTTGACCCGGAGTCACCTAGTGCAG,12300 fluorescence intensity (a.u.)
20,CGTTGTCGCCACCACCACCGCCGCCGTCGCCACAACTCCGCGGAGTCACCTAGTGCAG,20500 fluorescence intensity (a.u.)
21,ACTGGCTTTGCTATGATCTTTTGCTATCGCCCAACCGTTACGGAGTCACCTAGTGCAG,8690 fluorescence intensity (a.u.)

row,Sequence,binding signal
1,GGGACCCGATTTGGGCGGTATATACCTTACTTCACGTGCACGGAGTCACCTAGTGCAG,8920 fluorescence intensity (a.u.)
2,GCTAAATACCAGCGAAGCAGTCGCCCGCGCAAACGCGCGCCGGAGTCACCTAGTGCAG,8220 fluorescence intensity (a.u.)
3,TTTGGGGTTCAGCGGGCATTTGTTTTGATTGTTTCTTATTCGGAGTCACCTAGTGCAG,23400 fluorescence intensity (a.u.)
4,TTAGGGGTAGGCTAGAGATTGATTGGGGCTTATATGATAACGGAGTCACCTAGTGCAG,19700 fluorescence intensity (a.u.)
5,CGTGGGGTTTTCTTGTTTCGGAGGTAGGGAGAGGTTTCGTCGGAGTCACCTAGTGCAG,11900 fluorescence intensity (a.u.)
6,CGGTTTGGGCTCTTTTGGCTGTTCCATGGCGACGAGGCGCCGGAGTCACCTAGTGCAG,8320 fluorescence intensity (a.u.)
7,ATTTGGGGTTTGGATACTTGAACTTTATTTTGACTTCTGACGGAGTCACCTAGTGCAG,14000 fluorescence intensity (a.u.)
8,TGACTCTATTTTTTCCTTCGGTCTGCTGTCTGCACTCTGGCGGAGTCACCTAGTGCAG,11300 fluorescence intensity (a.u.)
9,CCAGAACGGCCGGTCAACGGCACCGTTGACCGTATGAGGGCGGAGTCACCTAGTGCAG,52400 fluorescence intensity (a.u.)
10,GAAAAAAATGTAAAAACTGTTGACTTTTAGTCAACGCCATCGGAGTCACCTAGTGCAG,16400 fluorescence intensity (a.u.)
11,TCTTTGTTTCCCGCGTTTTGTTGGGGATTCGATTTTCGGGCGGAGTCACCTAGTGCAG,11100 fluorescence intensity (a.u.)
12,TCTCTCTGGGAGGTCTCGCGGAAGGTGGTGGGGTTGGGCCCGGAGTCACCTAGTGCAG,11500 fluorescence intensity (a.u.)
13,TCGCTTTTTACTTTTTATTTTTTTACACATCCGACTCAAACGGAGTCACCTAGTGCAG,8260 fluorescence intensity (a.u.)
14,TATTTTCGTCCGGTTTTTTCCACTCACCAGTCACCACCCCCGGAGTCACCTAGTGCAG,8490 fluorescence intensity (a.u.)
15,TGCTTTTGTATTTTTTTTGCTGTGTATATATCATAAACTTCGGAGTCACCTAGTGCAG,8550 fluorescence intensity (a.u.)
16,ATGGGGTATTTAGGATGGGCAATATTTTGGTAGTGAGGAGCGGAGTCACCTAGTGCAG,9430 fluorescence intensity (a.u.)
17,TATATCTATATGCCATATCATCTGTCTATCCTTTGTAAAGCGGAGTCACCTAGTGCAG,8740 fluorescence intensity (a.u.)
18,TATTTGATCCCGTTTTTTAAAATCGAGCTTACCGTTTGACCGGAGTCACCTAGTGCAG,10500 fluorescence intensity (a.u.)
19,TGACTTTTTAGTACGTGTTTGATCATTCGTCTTATTCAAACGGAGTCACCTAGTGCAG,10800 fluorescence intensity (a.u.)
20,AAGGCTTATCACTTCGATTTTTATTTTAGTCCTTGTACTTCGGAGTCACCTAGTGCAG,8460 fluorescence intensity (a.u.)
21,CATCCCAATTTTCTGGCCACACTTGCATCCCTCTGCCGCCCGGAGTCACCTAGTGCAG,10800 fluorescence intensity (a.u.)

row,Sequence,binding signal
1,TGTTTTTCCTGTGTTTTGCAATCCTCTGTTTTACACTTACCGGAGTCACCTAGTGCAG,13000 fluorescence intensity (a.u.)
2,GGTTCTGTTCTATATACTCCGACACCATACTGATTAGTCTCGGAGTCACCTAGTGCAG,10900 fluorescence intensity (a.u.)
3,GCTCTTTGGCCTGCTTCAGCCTTCAGCTTCTCCATGGTTTCGGAGTCACCTAGTGCAG,10700 fluorescence intensity (a.u.)
4,TGCACAAAGGTTATGCGATATCGACGGTATATTTCCACAACGGAGTCACCTAGTGCAG,9520 fluorescence intensity (a.u.)
5,TTTGGTGGTGTGCAAGTGGAGTGGTTTATAAAATTATGTCCGGAGTCACCTAGTGCAG,8980 fluorescence intensity (a.u.)
6,TTCTCTGTTTCTTCTGCCTTCACCACCTGCTCCACATTTTCGGAGTCACCTAGTGCAG,10900 fluorescence intensity (a.u.)
7,CTCGCCGCCGGCCTCCTCCACCACCACCGACGACTCCGACCGGAGTCACCTAGTGCAG,8430 fluorescence intensity (a.u.)
8,TGAGCCTTGCTCGTCGGCGGCGAGGTGGGGTGGGGCGGGGCGGAGTCACCTAGTGCAG,20800 fluorescence intensity (a.u.)
9,CTTTCTTTATTTCAAAAGTATGATACCGTTGACTTTTCACCGGAGTCACCTAGTGCAG,24900 fluorescence intensity (a.u.)
10,ACATAACACCACTTGATACTATTTCTCTTAATTAATTACTCGGAGTCACCTAGTGCAG,9670 fluorescence intensity (a.u.)
11,TTTCAAAATATTTGACTCCGTTGATTTTTTTAGCACATGTCGGAGTCACCTAGTGCAG,9070 fluorescence intensity (a.u.)
12,CTCATGTTTGACCATTCGTCTTATTTAAAAACTTTTGTGACGGAGTCACCTAGTGCAG,8180 fluorescence intensity (a.u.)
13,TCAACTCCTCCCTGAGTCTAGTCCCGATCCGCCGTTGACCCGGAGTCACCTAGTGCAG,13000 fluorescence intensity (a.u.)
14,ATGCCCTGTTACCTGTGTGTGATTTCTTTGTGCTCCATAACGGAGTCACCTAGTGCAG,17600 fluorescence intensity (a.u.)
15,AAACTTCCCCGCGTACGATGACGCCAATACACATACATATCGGAGTCACCTAGTGCAG,10700 fluorescence intensity (a.u.)
16,TACCAACATTGTAGCAACAGATTCATCTCTCTTTTTTTTTCGGAGTCACCTAGTGCAG,18100 fluorescence intensity (a.u.)
17,ATATTACTGGTGTTTACTTGCTTTTCTTTTTTTAAAAAAACGGAGTCACCTAGTGCAG,9160 fluorescence intensity (a.u.)
18,GCGGAGGAGGTGGTGGTGGTGGAGGAGGAGGAGGCCAAGGCGGAGTCACCTAGTGCAG,19300 fluorescence intensity (a.u.)
19,ATATCTGCTTCTACGTCGTCTACGAAGCCGCCGAGACGTCCGGAGTCACCTAGTGCAG,9320 fluorescence intensity (a.u.)
20,TGTAGTAATTGGGTATCTTCATCATTTGTCCTAAAAAAGTCGGAGTCACCTAGTGCAG,8080 fluorescence intensity (a.u.)
21,CAAGGAGGGAGTTGATGGTGGGATTGATCATGGGAGTTATCGGAGTCACCTAGTGCAG,8560 fluorescence intensity (a.u.)
